Inconclusive results are not listed. Active and inactive are the calls of the source. Calls follow the shape of the dose curve; as a rule, active = well fitted activation curve with a large enough effect in the signal ratio in the repeat runs (not every such curve was filed as active); inconclusive = weak or mixed curves; inactive = flat fitted curve, though single readings scatter; the % refers to the signal ratio.
experiment: qHTS assay to identify small molecule agonists of the hypoxia (HIF-1) signaling pathway (AID 1224846); conditions: HRE-bla ME-180 cells, beta-lactamase ratio, 17 h; series mostly up to 76.8 µM; activation: at the top concentration
Source text: U.S. Tox21 Program National Center for Advancing Translational Sciences [NCATS] NIH Chemical Genomics Center [NCGC] U.S. Environmental Protection Agency [EPA] National Institutes of Environmental Health Sciences [NIEHS] National Toxicology Program [NTP] U.S. Food and Drug Administration [FDA] Tox21 Assay Overview: Hypoxia-inducible factor-1 (HIF-1) is the major hypoxia-regulated transcription factor that controls cellular responses to low oxygen concentration. HIF-1 is composed of two subunits: hypoxia responsive HIF-1-alpha and constitutively expressed HIF-1-beta, which is also known as aryl hydrocarbon receptor nuclear translocator. During hypoxic conditions, HIF-1-alpha heterodimerizes with HIF-1-beta and translocates into the nucleus where the HIF-1 complex binds to the hypoxia-response element (HRE) and activates expression of target genes such as VEGF (vascular endothelial growth factor). The HIF-1 pathway is essential to normal growth and development, and is involved in the pathophysiology of cancer, inflammation, and ischemia. Using a beta-lactamase reporter-gene under control of the hypoxia response element, a cell-based assay [CellSensor(TM) HRE-bla ME-180 from Life Technologies, Carlsbad, CA] was used to measure hypoxia-induced signaling. Tox21 10K library compounds were measured for their ability to induce the reporter gene activity.
Tox21 Assay Protocol Summary: HRE-bla ME-180 cells were dispensed at 2,000 cells per well in 6 uL of assay medium containing 0.5% dialyzed FBS into black wall/clear-bottom 1536-well plates using a Multidrop Combi (Thermo Scientific, Waltham, MA) dispenser. After the assay plates were incubated at 37C and 5% CO2 for 5 hrs, 23 nL of compounds dissolved in DMSO, positive controls or DMSO only was transferred to each well of the assay plate using a Pintool station (Kalypsys, San Diego, CA). The assay plates were incubated at 37C and 5% CO2 for 17 hrs. One uL of LiveBLAzerTM B/G FRET substrate (CCF4-AM) (Life Technologies) was added to each well using a Flying Reagent Dispenser (Aurora Discovery, San Diego, CA).
% is scaled to controls: 0 for no effect and ±100 for the full control effect.

| SMILES | activation |
| --- | --- |
| O=C1Cc2cc(Cl)ccc2N1 | -0.427% [at 35.5 µM] (inactive) |
| OC[C@H]1O[C@@H](n2cnc3c(=S)nc[nH]c32)[C@H](O)[C@@H]1O | -1.25% [at 35.5 µM] (inactive) |
| CC(CO)CO | -0.3% (inactive) |
| CC1(C)[C@H](C(=O)O)N2C(=O)C[C@H]2S1(=O)=O | -1.07% [at 35.5 µM] (inactive) |
| COc1ccccc1Oc1c(NS(=O)(=O)c2ccc(C(C)(C)C)cc2)nc(-c2ncccn2)nc1OCCO | 1.15% [at 35.5 µM] (inactive) |
| Oc1cc2c(cc1O)[C@H]1c3ccc(O)c(O)c3OC[C@@]1(O)C2 | 2.88% (inactive) |
| C[C@]12CC[C@@H]3c4ccc(O)cc4CC[C@H]3[C@@H]1CC[C@@H]2OC(=O)CCC1CCCC1 | -1.3% [at 35.5 µM] (inactive) |
| Oc1ccc(Cl)c2cccnc12 | 0.513% [at 35.5 µM] (inactive) |
| CC(=O)c1ccc([N+](=O)[O-])cc1 | -0.888% (inactive) |
| NCCNCCO | -0.138% (inactive) |
| CCCCN1CCCC1C(=O)Nc1c(C)cc(C)cc1C (stereo not given) | 0.214% [at 35.5 µM] (inactive) |
| O=C(O)C[C@H](NC(=O)OCc1ccccc1)C(=O)O | -1.31% (inactive) |
| Cc1ccco1 | 0.141% (inactive) |
| CCCCCCCCOc1ccc(C(=O)O)cc1 | 6.35% (inactive) |
| COc1ccccc1N1CCN(CCCCNC(=O)c2ccc(-c3ccc(C(C)=O)cc3)cc2)CC1 | 1.3% [at 35.5 µM] (inactive) |
| Brc1cc(Br)c(Oc2cc(Br)c(Br)cc2Br)cc1Br | 0.466% [at 35.5 µM] (inactive) |
| O=C(O)CCCCCCCCCCCBr | 1.01% (inactive) |
| CCOC(=O)c1ccc(C#Cc2ccc3c(c2)C(C)(C)CCS3)nc1 | 2.3% [at 35.5 µM] (inactive) |
| CCCCN(CCN(CCCC)C(=O)N1CCOCC1)C(=O)N1CCOCC1 | -1.33% [at 35.5 µM] (inactive) |
| CCc1ccccc1 | -1.44% (inactive) |

| SMILES | activation |
| --- | --- |
| CC(O)c1ccccc1 (stereo not given) | 0.121% (inactive) |
| c1csc(SSc2cccs2)c1 | 2.45% (inactive) |
| O[C@@H]1CO[C@H]2[C@@H]1OC[C@@H]2O | -0.0449% [at 35.5 µM] (inactive) |
| CC[N+](CC)(CCNC(=O)C(=O)NCC[N+](CC)(CC)Cc1ccccc1Cl)Cc1ccccc1Cl | -2.26% [at 35.5 µM] (inactive) |
| CCOC(=O)/C=C/C(=O)OCC | -0.0703% (inactive) |
| C/C=C\C/C=C/CCCCCCCCOC(C)=O | -0.677% (inactive) |
| CC(=O)c1cc2ccccc2s1 | -0.0559% [at 35.5 µM] (inactive) |
| O=C(OC(=O)c1ccccc1)c1ccccc1 | -0.182% (inactive) |
| NC(=O)c1ccncc1 | -0.99% (inactive) |
| O=C(O)c1cccc(-c2noc(-c3ccccc3F)n2)c1 | -0.628% [at 35.5 µM] (inactive) |
| COc1cc(C(=O)NCCCCCC(=O)O)cc(OC)c1OC | -0.788% [at 35.5 µM] (inactive) |
| C=C(C)CCCC(C)CCO (stereo not given) | 0.263% (inactive) |
| O=c1cc(-c2ccccc2)oc2ccc3ccccc3c12 | -0.0459% (inactive) |
| OC1(c2ccccc2)CCNCC1 | 0.0602% [at 35.5 µM] (inactive) |
| CCCCCCC(C)(C)C(=O)O | 0.0566% (inactive) |
| O=C1Cc2ccccc2N1c1c(Cl)cccc1Cl | 0.86% (inactive) |
| CCCCCCCC/C=C\CCCCCCCCO | 0.161% (inactive) |
| NNC(=O)CP(=O)(c1ccccc1)c1ccccc1 | -0.49% [at 35.5 µM] (inactive) |
| CCOC(C)=O | -0.259% (inactive) |
| Cc1ccc(CO)cc1 | -0.262% (inactive) |

Reference: PubChem BioAssay (Tox21)
